Holding throughout (assay): NCI-60 one-dose screen, 48 h (100 = growth as untreated, 0 = no growth, -100 = all killed)
Common to all, as to conditions: 10 µM unless noted

Experiment [1] concerns MOLT-4 leukemia.
Experiment [2] relates to SR leukemia.
The test system of experiment [3] is RPMI-8226 leukemia.
In experiment [4] the test system is OVCAR-8 ovarian.
Experiment [5] has as its system OVCAR-5 ovarian.
Experiment [6] has as its system OVCAR-4 ovarian.
For experiment [7], the system named is SK-OV-3 ovarian.
In experiment [8] the test system is IGROV1 ovarian.
The subject of experiment [9] is OVCAR-3 ovarian.
For experiment [10], the system named is HS 578T breast.
The subject of experiment [11] is NCI/ADR-RES ovarian.
Experiment [12] has as its system T-47D breast.
The subject of experiment [13] is BT-549 breast.
For experiment [14], the system named is MDA-MB-435 melanoma.
Experiment [15] concerns SW-620 colon.
The subject of experiment [16] is HCT-116 colon.
Experiment [17] deals with KM12 colon.
Experiment [18] concerns HCC-2998 colon.
For experiment [19], the system named is MCF7 breast.

This is an account of results in PubChem BioAssay (NCI).

About 83,000 compounds went through this panel and 20% of them were active in at least one assay; those are over-represented in the sample as a whole.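 Compound tested at a single concentration for 48 hours in 96-well plates; a percent growth value below 10 was scored as active.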 A number with no mark means an inactive call. Active and inactive are the calls of the source.

On to `COc1cc(C=Nc2cc(Cl)cc(Cl)c2)ccc1N(CCCl)CCCl`, for which the growth in experiment [1] is 58.9%; in [2], 41.2%; in [3], 75%; in experiment [4] it was 90.5%; in [5] it was 105%; in [6] it was 99.5%. The growth in experiment [7] was 91.1%; in experiment [8], 56.7%; in experiment [9], 91.1%; in [10] it was 93.5%; in experiment [11], 85.2%; in experiment [12], 95.4%. Also, the growth in experiment [13] is 85.4%; in experiment [14], 95.5%; in [15], 75.5%; in experiment [16], 90.4%; in experiment [17], 51.1%.

`COC1CC2c3ccccc3C1C(C)=[N+]2C` (configuration not stated): the growth in experiment [1] is 101%; in experiment [2], 105%; in experiment [3] it was 75.3%; in experiment [4] it was 96.6%; in experiment [5], 93.8%; in [6], 83.7%. Also, the growth in experiment [7] was 105%; in experiment [8] it was 92.5%; in [9], 102%; in [10] it was 105%; in experiment [11], 78.7%; in experiment [12], 107%. In addition, the growth in experiment [13] is 87.4%; in [14] it was 100%; in experiment [15], 104%; in [16] it was 103%; in [17], 104%.

Regarding `COC(=O)[C@@H](C)C[C@H](Cc1ccccc1)NC(=O)c1nc([C@@H](C[C@H](C(C)C)N(C)C(=O)[C@@H](NC(=O)[C@H]2CCCN2C)C(C)C)OC(C)=O)sc1C`, the growth in experiment [1] is 15.3%; in [2], 5.28% (active); in experiment [3] it was 20.6%; in [4], 14.5%; in experiment [5] it was 30.7%; in experiment [6] it was 49.9%. The growth in experiment [7] was 1.93% (active); in experiment [8] it was 27.4%; in experiment [9] it was -9.82% (active); in [10], 18.8%; in experiment [11], 4.35% (active); in experiment [12] it was 43.2%. Further, the growth is -12.7% (active) in experiment [13]; -18.4% (active) in [14]; 20.1% in experiment [15]; 13.5% in [18]; 11.9% in experiment [17].

As to `C/C(Cc1ccc(Cl)cc1)=C(\c1ccc(OCCN2CCOCC2)cc1)c1ccc(OC(=O)Cc2ccccc2)cc1`, the growth was 94.8% in experiment [1]; 87.1% in experiment [2]; 84% in experiment [3]; 92% in experiment [4]; 91.1% in experiment [5]; 101% in [6]. Besides, the growth is 109% in [7]; 86.4% in experiment [8]; 101% in experiment [9]; 99.1% in experiment [10]; 98.7% in experiment [11]; 66% in experiment [12]. Besides, the growth is 96.9% in experiment [13]; 96.5% in experiment [15]; 69.4% in [19]; 86.1% in [16]; 91.3% in experiment [18]; 98% in experiment [17].

On to `Nc1ccc2c(c1)oc1ccccc12`, for which the growth in [1] is 85%; in [2] it was 91%; in experiment [3] it was 79.3%; in [4], 107%; in experiment [5], 98.3%; in experiment [6], 103%. The growth in experiment [7] was 115%; in experiment [8], 110%; in experiment [9], 103%; in experiment [10] it was 104%; in [11], 95.1%; in [12], 97%. For the same compound, the growth in experiment [13] is 97.9%; in [14] it was 94.7%; in experiment [19], 83.2%; in experiment [16], 99.8%; in experiment [18], 97.6%; in experiment [17], 106%.

Consider `CCCC[C@H](NC(=O)[C@H]1CCCN1C)C(=O)N(C)[C@H](C[C@@H](OC(C)=O)c1nc(C(=O)N[C@@H](Cc2ccccc2)C[C@H](C)C(=O)OCC)cs1)C(C)C`, for which the growth in [1] is 14.5%; in experiment [2], 6.28% (active); in experiment [3], 16.6%; in [4], 20%; in [5], 32.7%; in experiment [6], 66.5%. The growth was 17.2% in [7]; 29.7% in experiment [8]; 8.32% (active) in experiment [9]; 12.6% in [10]; 7.13% (active) in experiment [11]; 54.4% in experiment [12]. The growth was -21.7% (active) in experiment [13]; -28.6% (active) in [14]; 22.1% in experiment [15]; 14.2% in experiment [18]; 13.6% in experiment [17].

Turning to `Cc1cc(N(CCCl)CCCl)ccc1/C=N\NC(=O)c1ccncc1`, the growth in experiment [1] is 58.8%; in experiment [2], 47.9%; in experiment [3] it was 90.6%; in experiment [4], 61.9%; in [5], 54.5%; in experiment [6], 89.1%. In addition, the growth in experiment [7] was 95.4%; in experiment [8], 87%; in [9], 90.8%; in experiment [10], 109%; in experiment [11] it was 80.5%; in experiment [12], 54.4%. Also, the growth was 75.1% in [13]; 89.1% in [14]; 62% in experiment [19]; 78.8% in experiment [16]; 107% in experiment [18]; 95.6% in experiment [17].

Take `CC12CCC=CC1CCC1C2CCC2(C)C(c3ccc(=O)oc3)CCC12O` (configuration not stated): the growth was -16.7% (active) in experiment [1]; -4.41% (active) in experiment [2]; -14.1% (active) in experiment [3]; -51.4% (active) in experiment [4]; -80.4% (active) in experiment [5]; -52.8% (active) in [6]. The growth in [7] is -11% (active); in experiment [8], -12.3% (active); in experiment [9], -74.5% (active); in experiment [10], -14.8% (active); in experiment [11], -51.5% (active); in experiment [12], -13.6% (active). The growth in [13] is -65.2% (active); in [14] it was -95.2% (active); in experiment [15] it was -36.7% (active); in [16], -64.2% (active); in experiment [18] it was -21.5% (active); in experiment [17] it was -55.7% (active).

Consider `CCOP(=O)(Cc1ccc(C#N)cc1)OCC`, for which the growth was 94.8% in experiment [1]; 89% in experiment [2]; 103% in experiment [3]; 94.3% in [4]; 106% in [5]; 104% in experiment [6]. Also, the growth in experiment [7] was 102%; in experiment [8], 118%; in [9] it was 110%; in experiment [10], 105%; in [11] it was 108%; in experiment [12] it was 101%. Moreover, the growth in experiment [13] is 109%; in experiment [14] it was 114%; in experiment [15] it was 99.9%; in experiment [16], 84.5%; in experiment [18], 110%; in experiment [17], 107%.

Turning to `C[C@]12CC[C@H]3[C@@H](CC[C@]4(O)C[C@@H](O[C@@H]5O[C@H](CO)[C@@H](O[C@@H]6OC[C@@H](O)[C@H](O)[C@H]6O)[C@H](O)[C@H]5O)CC[C@]34C=O)[C@@]1(O)CC[C@@H]2C1=CC(=O)OC1`, the growth was -36.3% (active) in experiment [1]; -31.7% (active) in experiment [2]; 10% in [3]; 2.06% (active) in [4]; 31.1% in experiment [5]; 2.78% (active) in experiment [6]. Moreover, the growth in [7] is -3.1% (active); in experiment [8], 18.6%; in experiment [9], -34.5% (active); in experiment [10], 8.83% (active); in [11] it was -66.3% (active); in experiment [12], 2.52% (active). Further, the growth is 5.05% (active) in experiment [13]; 8.41% (active) in experiment [15]; 3.61% (active) in experiment [19]; 5.35% (active) in experiment [16]; 38.8% in experiment [18]; 16.9% in experiment [17].

Regarding `O=C(Nc1ccncc1F)c1cn(CC2CC2)c2ccccc12`, the growth in experiment [1] is 101%; in experiment [2], 116%; in experiment [3], 91.9%; in experiment [4], 101%; in experiment [5], 113%; in experiment [6], 97.7%. The growth in experiment [7] was 105%; in experiment [8], 109%; in experiment [9], 110%; in experiment [10], 98.7%; in [11], 101%; in [12] it was 92.3%. Besides, the growth in experiment [13] was 94.4%; in experiment [15], 105%; in [19], 94.9%; in experiment [16], 99.5%; in experiment [18] it was 106%; in experiment [17], 104%.

In the case of `CC(=O)OC[C@]1(C)C=C2C(=O)[C@](C)(O)C3(CC3)C(C)=C2[C@H]1O`, the growth in [1] is 12.2%; in [2] it was 9.64% (active); in experiment [3] it was 75.8%; in [4], -0.446% (active); in experiment [5], -14.4% (active); in experiment [6], -9.54% (active). Besides, the growth in experiment [7] was -40.4% (active); in experiment [8], -31.1% (active); in experiment [9], -29.4% (active); in [10] it was -21.5% (active); in [11], -18.7% (active); in experiment [12], -8.92% (active). Besides, the growth in [13] was -42.4% (active); in experiment [15], 0.025% (active); in [19], 1.05% (active); in experiment [16] it was 0.12% (active); in experiment [18] it was -59.8% (active); in [17], 10.4%.

Take `O=C(Nc1ccc([N+](=O)[O-])cc1)C(Cl)(Cl)Cl`: the growth in experiment [1] was 107%; in [2], 94.1%; in experiment [3], 106%; in [4], 100%; in experiment [5], 95.6%; in experiment [6] it was 103%. Besides, the growth in experiment [7] is 115%; in experiment [8], 93.5%; in experiment [9], 117%; in experiment [10], 99.8%; in experiment [11], 99.6%; in experiment [12], 80.7%. Moreover, the growth in experiment [13] is 91.6%; in [14], 104%; in [15], 105%; in [16], 91.1%; in experiment [17], 97.1%.

`Nc1cc2nc3ccccc3nc2cc1N`: the growth is 91.1% in experiment [1]; 82.4% in experiment [2]; 80% in [3]; 83% in [4]; 99.9% in experiment [5]; 84% in experiment [6]. Further, the growth is 82.3% in experiment [7]; 96% in [8]; 92.1% in experiment [9]; 76.8% in [10]; 94.8% in experiment [11]; 52.7% in experiment [12]. Moreover, the growth in experiment [13] is 94%; in experiment [15], 98%; in experiment [19], 23.5%; in [16], 74.9%; in experiment [18], 96.8%; in [17], 91.6%.
